Experimental data taken from PubChem BioAssay.
Values without a mark were called inactive. How the calls were made is not given here.

The compounds below were run against Pantothenate synthetase (Mycobacterium tuberculosis (strain ATCC 25618 / H37Rv)) (UniProt P9WIL5) (assay: Recombinant Mtb pantothenate synthetase (PanC) inhibitors, coupled enzyme, confirmatory (AID 375;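 further: 0% = full reaction with vehicle and 100% = no enzyme background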)). Settings: coupled enzyme assay; at 10 µM, active compounds read high.
Chain of Pantothenate synthetase (Mycobacterium tuberculosis (strain ATCC 25618 / H37Rv)) (P9WIL5 whole entry, looked up): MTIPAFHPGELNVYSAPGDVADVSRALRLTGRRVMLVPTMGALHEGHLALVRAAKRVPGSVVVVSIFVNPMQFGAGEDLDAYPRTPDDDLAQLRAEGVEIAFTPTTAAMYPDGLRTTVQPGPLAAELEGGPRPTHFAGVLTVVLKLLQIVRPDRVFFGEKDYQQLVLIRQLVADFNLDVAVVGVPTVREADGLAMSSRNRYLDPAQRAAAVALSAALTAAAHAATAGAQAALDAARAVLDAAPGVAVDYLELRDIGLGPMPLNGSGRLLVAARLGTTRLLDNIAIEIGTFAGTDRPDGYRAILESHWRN

Structure (SMILES) | inhibition
N#CC(C(=O)c1ccco1)c1ccccn1 (centres undefined) | 3%
O=P(CCNCc1ccco1)(c1ccccc1)c1ccccc1 | 0%
CC(C)(O)C#Cc1ccc(C(=O)N2CCN(C(=O)c3ccco3)CC2)cc1 | 0%
Cc1nn(-c2ccc(F)cc2)c2sc(C(=O)O)cc12 | 0%
COc1ccccc1C1N(c2ccc(F)cc2)C(=O)C2CCCN21 (centres undefined) | 0%
COc1cc2c(cc1NC(=O)COC(=O)Cn1cnc3ccccc31)oc1ccccc12 | 0%
O=C(Nc1nccs1)c1ccc(Cl)c(S(=O)(=O)N2CCCCC2)c1 | 0%
Cc1ccc(O)c(-c2cc3ccccc3[nH]2)c1 | 0%
CCCCN(Cc1cc2cc(OC)ccc2[nH]c1=O)C(=O)c1ccccn1 | 1%
COCCn1c(CN2CCN(c3ccccc3F)CC2)nc2c1c(=O)n(C)c(=O)n2C | 6%
C=CCOc1ccccc1/C=c1\sc2nc(=O)c(C)nn2c1=O | 0%
CCCCC(=O)NCCc1cc2c(C)ccc(C)c2[nH]c1=O | 0%
CCOC(=O)C1=C[C@]2(CC)CCCN3CCc4c(n1c1ccccc41)[C@@H]32 | 4%
CC(C(=O)Oc1ccc2c(c1)OCO2)N1C(=O)c2ccccc2C1=O (centres undefined) | 5%
Cc1cc(C)n2cc(CSc3nnnn3C)nc2n1 | 0%
CCCn1c2ccccc2c2nnc(SCC(=O)Nc3ncccn3)nc21 | 8%
Cc1cc(C(=O)CSc2nc3ccccc3n2CCC#N)c(C)n1Cc1cccs1 | 0%
Cc1ccc(S(=O)(=O)N2CCN(C(=O)CSc3nc4ccccc4c(=O)[nH]3)CC2)c(C)c1 | 2%
CCN1CCN(C(=O)C2CCN(C(=O)c3cc4sccc4n3CC)CC2)CC1 | 14%
COc1ccc(CCn2c(C)cc(C(=O)CSc3nnnn3C)c2C)cc1 | 0%

Structure (SMILES) | inhibition
CCOc1ccc2ccccc2c1/C=N/n1cncn1 | 0%
CCOC(=O)C1CCCN(C(=O)c2sc3nc(-c4ccccc4)cn3c2C)C1 (centres undefined) | 0%
CCOc1ccc(OCC)c(NS(=O)(=O)c2ccc3c(c2)n(C)c(=O)c(=O)n3C)c1 | 3%
CC1CN(c2c3c(nc4ncnn24)CCCC3)CC(C)O1 (centres undefined) | 2%
O=C(CSc1nc2[nH]ncc2c(=O)n1-c1ccccc1Br)NCc1ccco1 | 1%
COc1ccc(C2CC(c3ccc(Cl)cc3Cl)Nc3nc(N)nn32)cc1 (centres undefined) | 0%
CCC1c2ccc(C)n2CCN1C(=O)Nc1ccccc1OC (centres undefined) | 9%
O=C(CSc1ncnc2sc3c(c12)CCCCC3)NCc1ccco1 | 3%
O=C(O)C1CC=CCC1C(=O)Nc1cccc(F)c1 (centres undefined) | 3%
CCCc1nc2ccccc2c(=O)n1NC(=O)c1c(O)c2cccc3c2n(c1=O)CCC3 | 0%
C=CCN1C(=O)/C(=C2\SC(N3CCOCC3)=NC2=O)c2cc(Br)ccc21 | 0%
O=C(Nn1c(C2CC2)nc2ccccc2c1=O)c1ccco1 | 0%
COc1cccc(S(=O)(=O)Nc2ccc(C(=O)N3CCN(C(=O)c4ccco4)CC3)cc2)c1 | 0%
O=C(O)c1cc2cc(F)ccc2[nH]1 | 2%
O=C(CSC1=NC(=O)C(Cc2ccccc2)C(=O)N1)NC1CCCCC1 (centres undefined) | 0%
C=CCn1c(COc2ccccc2F)nnc1SCC(=O)N1CC(=O)Nc2ccccc21 | 1%
CCCN(CC1CC1)C(=O)Nc1ccccc1C | 1%
c1ccc(Cn2nnc3c(N4CCCCCC4)ncnc32)cc1 | 7%
CC1(C)CC(=O)C2=C(C1)OC(=O)C2(NC(=O)c1cccs1)C(F)(F)F (centres undefined) | 1%
